Ten compounds from PubChem BioAssay (NCI) can be followed below.

The nature of assay [1]: NCI Yeast Anticancer Drug Screen. Data for the rad50 strain (AID 155).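 Also: 0% = growth of vehicle-only cultures of the same strain.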 As to conditions: S. cerevisiae rad50 strain growth inhibition, hits give high values. The method, boiled down:
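Cells are treated with compound, grown, and their growth is then scored against vehicle-only cultures of the same repair-deficient yeast strain.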

Assay [2] in a line: NCI Yeast Anticancer Drug Screen. Data for the mec2-1 strain (AID 157). To be noted: S. cerevisiae mec2-1 strain, hits give high values. The essentials: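 Using mec2-1 yeast: add compound, measure growth, express inhibition versus vehicle-treated cultures.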
The nature of assay [3]: NCI Yeast Anticancer Drug Screen. Data for the sgs1 mgt1 strain (AID 161).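 Also: 0% = growth of cultures given vehicle only.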 To be noted: S. cerevisiae sgs1 mgt1 strain, hits give high values. The method, boiled down:
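Growth of a repair-deficient yeast mutant was monitored after compound treatment and expressed as inhibition relative to vehicle-treated cultures.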

A short description of assay [4]: NCI Yeast Anticancer Drug Screen. Data for the cln2 rad14 strain (AID 165).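 Also: 0% = growth equal to vehicle treated cultures.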 As to conditions: S. cerevisiae cln2 rad14 strain, hits give high values. The essentials: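 Yeast strain cln2 rad14, bearing defects in cell cycle control and DNA repair, serves as the test system; values reflect growth inhibition compared with vehicle.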
Assay [5] is described as follows: NCI Yeast Anticancer Drug Screen. Data for the bub3 strain (AID 167). To be noted: S. cerevisiae bub3 mutant strain, hits give high values. The essentials:
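Part of a panel of yeast mutants defective in DNA damage repair or cell cycle regulation. Each strain is grown with compound, and inhibition is calculated relative to solvent-treated cultures.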

Assay [6] in a line: NCI Yeast Anticancer Drug Screen. Data for the mlh1 rad18 strain (AID 175). As to conditions: S. cerevisiae mlh1 rad18 strain growth inhibition, hits give high values. The essentials:
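Steps: expose repair-defective yeast to compound; measure growth; express inhibition against vehicle-treated controls.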

[7] abbreviates: at 5.0 µM (retest, dose inferred, filed as 0.5).
The mark [8] stands for this setting: at 50.0 µM (retest, dose inferred, filed as 5.0).

About 79,000 compounds went through this panel and 15% of them were active in at least one assay; those are over-represented in the sample as a whole. A number with no mark means an inactive call. Calls of active or inactive are those of the source. Rule as the data show it: active = growth inhibition above about 70%; inactive = the rest.

For `CC(/C=C/c1cccs1)=N\C(=S)NC(N)=S`, the growth inhibition is -1% in assay [1] (setting [7]); 0% in assay [1] (setting [8]); 3.7% in assay [1] (at 50.0 µM); 10% in assay [2] (setting [7]); 32% in assay [2] (setting [8]); 28.4% in assay [2] (at 50.0 µM). Further, the growth inhibition in assay [3] (setting [7]) is 1%; in assay [3] (setting [8]) it was 12%; in assay [3] (at 50.0 µM), 26.7%; in assay [4] (setting [7]) it was -1%; in assay [4] (setting [8]), -4%; in assay [4] (at 50.0 µM), 2.05%. Besides, the growth inhibition in assay [5] (setting [7]) is 1%; in assay [5] (setting [8]), 52%; in assay [5] (at 50.0 µM), 77.8% (active).
On to `C1=NCCN=Cc2ccccc2NCCNc2ccccc21`, for which the growth inhibition in assay [1] (setting [7]) was 3%; in assay [1] (setting [8]) it was 2%; in assay [1] (at 50.0 µM), 55.2%; in assay [2] (setting [7]), 6%; in assay [2] (setting [8]) it was -20%; in assay [2] (at 50.0 µM) it was 58.6%. Besides, the growth inhibition in assay [3] (setting [7]) was 4%; in assay [3] (setting [8]), 41%; in assay [3] (at 50.0 µM) it was 74.8% (active); in assay [4] (setting [7]) it was 15%; in assay [4] (setting [8]), 23%; in assay [4] (at 50.0 µM), 53.5%. Besides, the values for the growth inhibition in assay [5] (setting [7]), in assay [5] (setting [8]) and in assay [5] (at 50.0 µM) were 6%, 6% and 43.5%, respectively.
For the compound `C[N+]12CC3C4CC(C3C1)C2C4` (stereo not drawn), the growth inhibition was -19% in assay [1] (setting [7]); -27% in assay [1] (setting [8]); 4.05% in assay [1] (at 50.0 µM); -15% in assay [2] (setting [7]); -13% in assay [2] (setting [8]); -2.9% in assay [2] (at 50.0 µM). The growth inhibition in assay [3] (setting [7]) is -3%; in assay [3] (setting [8]), 4%; in assay [3] (at 50.0 µM), 12.6%; in assay [4] (setting [7]), 29%; in assay [4] (setting [8]), 13%; in assay [4] (at 50.0 µM), 1.3%. In addition, the values for the growth inhibition in assay [5] (setting [7]), in assay [5] (setting [8]) and in assay [5] (at 50.0 µM) were -6%, -12% and 13.6%, respectively.
As to `N#CSCC(=O)c1ccc(Cl)cc1`, the growth inhibition in assay [1] (setting [7]) was 43%; in assay [1] (setting [8]), 61%; in assay [1] (at 50.0 µM), 89.5% (active); in assay [2] (setting [7]), 60%; in assay [2] (setting [8]), 63%; in assay [2] (at 50.0 µM) it was 91% (active). Also, the growth inhibition in assay [3] (setting [7]) was 92% (active); in assay [3] (setting [8]) it was 98% (active); in assay [3] (at 50.0 µM) it was 92.5% (active); in assay [4] (setting [7]), 83% (active); in assay [4] (setting [8]), 98% (active); in assay [4] (at 50.0 µM) it was 89.5% (active). Also, the growth inhibition in assay [5] (setting [7]) was 93% (active); in assay [5] (setting [8]), 99% (active); in assay [5] (at 50.0 µM), 89.5% (active); in assay [6] (setting [7]), 36%; in assay [6] (setting [8]) it was 56%; in assay [6] (at 50.0 µM), 89.5% (active).
On to `CCCCCCCCCCCCCCCCCC(=O)OCC(COC(=O)CCCN)OC(=O)CCCN` (stereo not drawn), for which the growth inhibition is 18% in assay [1] (setting [7]); 99% (active) in assay [1] (setting [8]); 98.7% (active) in assay [1] (at 50.0 µM); 9% in assay [2] (setting [7]); 99% (active) in assay [2] (setting [8]); 97.5% (active) in assay [2] (at 50.0 µM). Besides, the growth inhibition in assay [3] (setting [7]) is 3%; in assay [3] (setting [8]) it was 99% (active); in assay [3] (at 50.0 µM), 98% (active); in assay [4] (setting [7]) it was 5%; in assay [4] (setting [8]), 96% (active); in assay [4] (at 50.0 µM), 69%. Besides, the growth inhibition was 5% in assay [5] (setting [7]); 99% (active) in assay [5] (setting [8]); 98.6% (active) in assay [5] (at 50.0 µM); 32% in assay [6] (setting [7]); 99% (active) in assay [6] (setting [8]); 97.5% (active) in assay [6] (at 50.0 µM).
For `CN(C)/N=C(/CC(O)(C(F)(F)F)C(F)(F)F)c1ccc([N+](=O)[O-])cc1`, the growth inhibition in assay [1] (setting [7]) is 25%; in assay [1] (setting [8]), 20%; in assay [1] (at 50.0 µM), -4.65%; in assay [2] (setting [7]), 19%; in assay [2] (setting [8]), 11%; in assay [2] (at 50.0 µM), -8.95%. Further, the growth inhibition in assay [3] (setting [7]) was 19%; in assay [3] (setting [8]), 22%; in assay [3] (at 50.0 µM), 35.6%; in assay [4] (setting [7]), 12%; in assay [4] (setting [8]), 12%; in assay [4] (at 50.0 µM) it was -18.6%. Besides, the growth inhibition was 15% in assay [5] (setting [7]), 7% in assay [5] (setting [8]) and -12.9% in assay [5] (at 50.0 µM).
Turning to `CN(Cc1cnc2nc(N)nc(N)c2n1)c1ccc(C(=O)NC(CCC(=O)O)C(=O)O)cc1` (stereo not drawn), the growth inhibition in assay [1] (setting [7]) is 2%; in assay [1] (setting [8]), 5%; in assay [1] (at 50.0 µM), 37.2%; in assay [2] (setting [7]) it was -16%; in assay [2] (setting [8]) it was 79% (active); in assay [2] (at 50.0 µM) it was 88% (active). In addition, the growth inhibition in assay [3] (setting [7]) was 9%; in assay [3] (setting [8]), 53%; in assay [3] (at 50.0 µM), 45.8%; in assay [4] (setting [7]) it was 0%; in assay [4] (setting [8]) it was -10%; in assay [4] (at 50.0 µM) it was 1.4%. Besides, the growth inhibition in assay [5] (setting [7]) was 1%; in assay [5] (setting [8]), -6%; in assay [5] (at 50.0 µM), -9.7%; in assay [6] (setting [7]), -19%; in assay [6] (setting [8]), -9%; in assay [6] (at 50.0 µM), 25.1%.
As for `Cn1cc(/C=C/[N+](=O)[O-])c2ccc(OCc3ccccc3)cc21`, the growth inhibition was 2% in assay [1] (setting [7]); -6% in assay [1] (setting [8]); 4.75% in assay [1] (at 50.0 µM); -3% in assay [2] (setting [7]); -7% in assay [2] (setting [8]); 37% in assay [2] (at 50.0 µM). The growth inhibition was 4% in assay [3] (setting [7]); 4% in assay [3] (setting [8]); 10.2% in assay [3] (at 50.0 µM); 10% in assay [4] (setting [7]); 54% in assay [4] (setting [8]); 17.5% in assay [4] (at 50.0 µM). In addition, the growth inhibition in assay [5] (setting [7]) is 14%; in assay [5] (setting [8]), 34%; in assay [5] (at 50.0 µM) it was 76.3% (active); in assay [6] (setting [7]), 3%; in assay [6] (setting [8]), 11%; in assay [6] (at 50.0 µM), 16.9%.
Turning to `COC(O)C(=O)c1c2c(cc3c1CC1(Cc4cc5c(cc4C1)CCC5)C3)CCC2` (stereo not drawn), the growth inhibition in assay [1] (setting [7]) was 69%; in assay [1] (setting [8]), 98% (active); in assay [1] (at 50.0 µM), 69%; in assay [2] (setting [7]) it was 99% (active); in assay [2] (setting [8]), 99% (active); in assay [2] (at 50.0 µM), 80.5% (active). Moreover, the growth inhibition in assay [3] (setting [7]) is 94% (active); in assay [3] (setting [8]), 98% (active); in assay [3] (at 50.0 µM) it was 83.2% (active); in assay [4] (setting [7]), 99% (active); in assay [4] (setting [8]) it was 98% (active); in assay [4] (at 50.0 µM), 87.6% (active). Further, the growth inhibition in assay [5] (setting [7]) is 99% (active); in assay [5] (setting [8]) it was 98% (active); in assay [5] (at 50.0 µM), 88.5% (active); in assay [6] (setting [7]), 99% (active); in assay [6] (setting [8]), 98% (active); in assay [6] (at 50.0 µM), 90.5% (active).
For the compound `CSC(=S)NNC(C)c1nccc2ccccc12` (stereo not drawn), the growth inhibition in assay [1] (setting [7]) is 23%; in assay [1] (setting [8]) it was 97% (active); in assay [1] (at 50.0 µM) it was 97.8% (active); in assay [2] (setting [7]) it was -3%; in assay [2] (setting [8]), 98% (active); in assay [2] (at 50.0 µM), 98.8% (active). Further, the growth inhibition in assay [3] (setting [7]) is 29%; in assay [3] (setting [8]), 97% (active); in assay [3] (at 50.0 µM), 98.8% (active); in assay [4] (setting [7]) it was -8%; in assay [4] (setting [8]), 97% (active); in assay [4] (at 50.0 µM) it was 97.8% (active). Moreover, the growth inhibition is -7% in assay [5] (setting [7]); 97% (active) in assay [5] (setting [8]); 98.2% (active) in assay [5] (at 50.0 µM); 2% in assay [6] (setting [7]); 97% (active) in assay [6] (setting [8]); 98.8% (active) in assay [6] (at 50.0 µM).
